Consider 36 compounds from PubChem BioAssay AID1259398 (Fisher Drug Discovery Resource Center, 2018).

The inhibition is the drop in the measured response relative to a control, in per cent.

Where “and” joins values, the source holds several entries; their conditions need not be identical. Equal entries are not always repeated. The campaign covered roughly 290,000 compounds. About 230 (0.079%) were called active. Only a selection was taken, and actives are over-represented in it overall. Unmarked numbers belong to inactive results. Cut-off read from the data, not from the text of the source: active = inhibition above about 40%; inactive = the rest.

In the assay the target is Cyclic GMP-AMP synthase (Homo sapiens) (UniProt Q8N884). The assay can be described thus: Biochemical Kinase-Glo luminescence primary assay, human cyclic GMP-AMP synthase inhibition (AID 1259398).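 Note: 0% = vehicle reaction and 100% = reaction without DNA for no activity.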 The following applies: recombinant h-cGAS, ATP depletion, at 12.5 µM, stronger effect = higher value.
Cyclic GMP-AMP synthase (Homo sapiens), sequence (Q8N884 whole entry, looked up): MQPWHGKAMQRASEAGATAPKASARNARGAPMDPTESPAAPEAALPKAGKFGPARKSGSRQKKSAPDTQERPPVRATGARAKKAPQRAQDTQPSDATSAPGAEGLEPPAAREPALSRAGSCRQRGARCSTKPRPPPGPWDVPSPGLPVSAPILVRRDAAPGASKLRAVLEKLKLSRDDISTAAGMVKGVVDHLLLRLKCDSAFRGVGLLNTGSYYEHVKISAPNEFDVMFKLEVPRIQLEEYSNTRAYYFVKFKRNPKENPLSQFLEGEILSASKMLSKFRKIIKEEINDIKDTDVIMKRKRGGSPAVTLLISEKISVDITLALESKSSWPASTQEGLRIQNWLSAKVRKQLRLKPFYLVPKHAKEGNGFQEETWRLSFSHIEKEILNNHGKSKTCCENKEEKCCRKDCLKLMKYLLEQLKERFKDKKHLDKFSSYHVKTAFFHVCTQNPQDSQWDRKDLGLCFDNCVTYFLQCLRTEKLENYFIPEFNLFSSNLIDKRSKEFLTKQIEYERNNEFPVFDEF
Consider `O=C(Nc1ccc(F)cc1)c1csc(CSc2nnc(Cc3ccccc3)n2-c2cccc(Cl)c2)n1`, for which the inhibition is 5.96%. Turning to `O=C(NC1CCC1)c1ccc(-c2cc(-c3cccc(C(F)(F)F)c3)n[nH]2)cc1`, the inhibition is -8.56%. With `Cc1ccc(CN(CCc2c[nH]c3ccccc23)C(=O)CN(C(=O)c2ccc([N+](=O)[O-])cc2)C(C)C)cc1`, the inhibition is -6.46%.

In the case of `C=CCN(CC(=O)Nc1ccccc1C#N)S(=O)(=O)c1c(C)cc(C)cc1C`, the inhibition was -5.26%. With `C=CCN(Cc1ccccc1OC)C(=O)c1ccc(NC(C)=O)cc1`, the inhibition is 0.115%. Turning to `COc1ccc(-n2nnnc2SCCC#N)cc1`, the inhibition was -7.16%. For `O=C(c1cc(Cn2ccc3ccccc32)[nH]n1)N1CCCC1c1nccs1` (stereo unspecified), the inhibition is -1.07%.

As to `Cc1ccc(Nc2nc(N3CCN(c4ccc(F)cc4)CC3)nc3nccnc23)c(C)c1`, the inhibition was -2.31%. As for `CC1(C)C(c2ccc(Cl)cc2)=[N+]([O-])C(C)(C)C(c2ccc(Cl)cc2)=[N+]1[O-]`, the figure is -4.69%. As for `O=C(O)CCCc1ccc(Br)s1`, the figure is 74.1% (active); as for `CCCCCN(CC(=O)N(CCCC)Cc1cccn1Cc1ccc(Br)cc1)C(=O)c1ccc2c(c1)OCO2`, -1.37%.

As to `Cc1cc(Nc2ccc3c(n2)C(=O)N(CC(=O)NCCCn2ccnc2)C3)n(C)n1`, the inhibition was -11.5%. On to `COc1cc(S(=O)(=O)Nc2c(F)cccc2F)cc(C(=O)O)c1OC`, for which the inhibition was 9.01%.

With `CN1CCn2nc(C(=O)NC(c3ccccc3)c3ccco3)cc2C1` (stereo unspecified), the inhibition is -5.91%. As for `O=C(Nc1nnc(-c2ccc(Cl)cc2)s1)C1CCCN1S(=O)(=O)c1ccc(F)cc1` (stereo unspecified), the inhibition was -2.72%.

Regarding `CN1CCN(C(=O)c2cc(COc3ccc(-n4cncn4)cc3)on2)CC1c1ccccc1` (stereo unspecified), the inhibition was -7.12% and -3.64%. Consider `CCOC(=O)C1CCCN(Cn2c(=O)c3ccccc3n3nc(C)cc23)C1` (stereo unspecified), for which the inhibition was -0.416%. Under `CC(=O)N(c1ccccc1)C1C=C(Nc2ccccc2)C(=O)C1` (stereo unspecified) stands -10.4%; under `CC1c2ccsc2CCN1C(=O)Cc1csc(-c2ccsc2)n1` (stereo unspecified), -10.7%. For the compound `CC(=O)Nc1ccccc1N1C(=O)c2ccc(-c3nc4ccccc4c(=O)o3)cc2C1=O`, the inhibition is 0.929%. Under `CC1(C(=O)NCc2cccs2)CCN1Cc1ccc2c(c1)OCCO2` (stereo unspecified) stands -11%; under `N#Cc1ccsc1NC(=O)c1cc(Cl)c2c(c1)OCO2`, 0.691%; under `CCc1cnc(COc2ccc(OC3CCCCNC3=O)cc2)o1` (stereo unspecified), -10.1%. On to `O=C(CSc1nc(=O)n(CCCN2CCOCC2)c2c1CCC2)N1CCc2ccccc21`, for which the inhibition is -6%. Consider `Cc1cccc(C2SCC(=O)N2CC(=O)NCc2ccncc2)c1` (stereo unspecified), for which the inhibition is -4.08%. `CC(Cn1cncn1)NC(=O)C1CCN(C)C(=O)C1` (stereo unspecified): the inhibition is -9.85%. On to `Cc1noc(C)c1CN1CCN2C=C(C(=O)NC3CCc4ccccc43)OC2=NC1=O` (stereo unspecified), for which the inhibition is -7.38%. As for `COc1ccccc1OC1CN(Cc2cc(C)[nH]n2)C1`, the inhibition was -4.73%.

Turning to `O=[N+]([O-])c1cc(S(=O)(=O)C(F)(F)F)ccc1N1CCCC1`, the inhibition was -6.28%. On to `CCC(C)(C)NC(=O)[C@H](CC(C)C)N1CC[C@@]2(CCCN2C(=O)CCC(C)=O)C1=O`, for which the inhibition is 0.355%. `N#CC1C(=N)C(C#N)(C#N)C(c2ccco2)C2CCCC=C12` (stereo unspecified): the inhibition is -7.43%. For the compound `Cn1c(SCC(=O)N2CCN(c3ccccc3)CC2)nnc1C(F)(F)F`, the inhibition was -6.17%. As for `C=CCn1c(SCC(=O)c2cc(C)n(Cc3ccco3)c2C)nc2sc(C)c(C)c2c1=O`, the figure is -4.88%. Turning to `Cc1cc(-c2n[nH]c(=O)n2CCc2ccc(F)cc2)n(C)n1`, the inhibition was 2.4%. As for `CN(C)c1ccc(N2CC(=O)C(c3nc(-c4cccc(Cl)c4)cs3)C2=N)cc1` (stereo unspecified), the figure is 148% (active).

With `Cc1ccc(S(=O)(=O)NCc2ccc3c(c2)OCO3)c(C)c1C`, the inhibition is -9.87%.
